Reference: PubChem BioAssay (Tox21)
“And” between values parts separate entries of the source, which are not always exact repeats. Equal entries are not always repeated. Results filed as inconclusive are left out. A call without a number means that no potency is given here. Some structures have more than one record in an assay (separate samples or runs), and their calls can disagree. The source made the active and inactive calls. Unless noted, calls come from the whole dose curve; as a rule, active = well fitted curve in the direction sought with a large enough effect in the repeat runs; inconclusive = weak or mixed curves; inactive = no such curve, though single readings can be large; an effect the other way counts as inactive or inconclusive.

What was measured:
[1] = qHTS assay to identify small molecule antagonists of the glucocorticoid receptor (GR) signaling pathway - cell viability counter screen (AID 720693); note: nearly all actives have a fitted effect of over 55% in size; note: potency is the fitted concentration of half-maximal effect
[2] = qHTS assay for identifying genotoxic compounds that show differential cytotoxicity against isogenic chicken DT40 cell lines with known DNA damage response pathways - wild type cell line (AID 743012); note: nearly all actives have a fitted effect of over 60% in size; note: potency is the fitted concentration of half-maximal effect
Summary of the method: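 Cytotoxicity in repair-proficient parental chicken DT40 cells serves as the comparator for Rad54/Ku70- and Rev3-deficient lines. Cells were exposed to compounds for 40 h at 37 C/5% CO2, and ATP-based luminescence (CellTiter-Glo) measured viability.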

[3] = qHTS assay for identifying genotoxic compounds that show differential cytotoxicity against isogenic chicken DT40 cell lines with known DNA damage response pathways - Rad54/Ku70 mutant cell line (AID 743015); note: nearly all actives have a fitted effect of over 60% in size; note: potency is the fitted concentration of half-maximal effect
[4] = qHTS assay to identify small molecule antagonists of the androgen receptor (AR) signaling pathway - cell viability counter screen (AID 743033; note: nearly all actives have a fitted effect of over 45% in size; note: potency is the fitted concentration of half-maximal effect)
[5] = qHTS assay to identify small molecule antagonists of the androgen receptor (AR) signaling pathway using the MDA cell line - cell viability counter screen (AID 743041; note: nearly all actives have a fitted effect of over 45% in size; note: potency is the fitted concentration of half-maximal effect)
Summary of the method: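 Compound exposure lasted 16 h at 37C in MDA-kb2 AR-luc cells stimulated with R1881. Protease-based CellTiter-Fluor reagent was applied for the final 30 min and fluorescence measured.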

[6] = qHTS assay to identify small molecule antagonists of the thyroid receptor (TR) signaling pathway - cell viability counter screen (AID 743064); note: nearly all actives have a fitted effect of over 50% in size; note: potency is the fitted concentration of half-maximal effect
Summary of the method: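 GH3.TRE-Luc rat pituitary cells carrying a TRE-luciferase reporter were treated with compound plus 1 nM T3 (final) for 23.5 h at 37 °C. Viability was then read in the same wells by CellTiter-Fluor fluorescence after a further 30 min.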

[7] = qHTS assay to identify small molecule antagonists of the thyroid receptor (TR) signaling pathway (AID 743065); note: nearly all actives have a fitted effect of over 55% in size; note: potency is the fitted concentration of half-maximal effect
Summary of the method: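 GH3.TRE-Luc rat pituitary cells (two TREs driving luciferase) were dosed with compound, then stimulated with 1 nM T3 (final) for 23.5 h at 37 C. ONE-Glo luminescence was the read-out, with CellTiter-Fluor fluorescence as the cytotoxicity counter-screen.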

[8] = test system: thyroid hormone receptor (rat, GH3 cells); test: qHTS assay to identify small molecule agonists of the thyroid receptor (TR) signaling pathway (AID 743066; calls by dose curve)
[9] = molecular target: Estrogen receptor (Homo sapiens) (UniProt P03372); test: qHTS assay to identify small molecule antagonists of the estrogen receptor alpha (ER-alpha) signaling pathway (AID 743069; active = well fitted curve in the direction sought with a large enough effect in the signal ratio in the repeat runs, not every such curve was filed as active; the % refers to the signal ratio)
Summary of the method: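 In this cell-based reporter format, GripTite HEK293 cells harbouring ER-alpha-UAS-bla were grown overnight with 2% charcoal-stripped FBS, dosed with DMSO-dissolved compounds, then challenged with 17beta-estradiol. After 18 hr at 37C, beta-lactamase activity was detected by FRET fluorescence.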

[10] = qHTS assay to identify small molecule antagonists of the estrogen receptor alpha (ER-alpha) signaling pathway - cell viability counter screen (AID 743074; calls by dose curve; note: nearly all actives have a fitted effect of over 45% in size; note: potency is the fitted concentration of half-maximal effect)
[11] = molecular target: Estrogen receptor (Homo sapiens) (UniProt P03372); test: qHTS assay to identify small molecule agonists of the estrogen receptor alpha (ER-alpha) signaling pathway (AID 743075; calls by dose curve)
[12] = molecular target: Estrogen receptor (Homo sapiens) (UniProt P03372); test: qHTS assay to identify small molecule agonists of the estrogen receptor alpha (ER-alpha) signaling pathway using the BG1 cell line (AID 743079); note: nearly all actives have a fitted effect of over 20% in size
[13] = qHTS assay to identify small molecule antagonists of the estrogen receptor alpha (ER-alpha) signaling pathway using the BG1 cell line (AID 743080; calls by dose curve;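 note: BG1 cells stimulated with 17beta-estradiol alongside compound; series mostly up to about 70 µM; nearly all actives have a fitted effect of over 25% in size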)
Summary of the method: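 Seeding, 24 h rest, compound transfer from DMSO, 17beta-estradiol addition, 21.5 h incubation, CellTiter-Fluor (30 min, 37 C), then ONE-Glo (30 min, room temperature): this sequence was run on BG1-Luc-4E2 reporter cells.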

[14] = qHTS assay to identify small molecule antagonists of the estrogen receptor alpha (ER-alpha) signaling pathway using the BG1 cell line - cell viability counter screen (AID 743081);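 note: compound given together with 17beta-estradiol as the ER stimulus; nearly all actives have a fitted effect of over 45% in size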; note: potency is the fitted concentration of half-maximal effect
[15] = molecular target: Aromatase (Homo sapiens) (UniProt P11511); test: qHTS assay to identify aromatase inhibitors (AID 743083); note: nearly all actives have a fitted effect of over 55% in size; note: potency is the fitted concentration of half-maximal effect
[16] = qHTS assay for identifying genotoxic compounds that show differential cytotoxicity against isogenic chicken DT40 cell lines with known DNA damage response pathways - Rev3 mutant cell line (AID 743014); note: nearly all actives have a fitted effect of over 55% in size; note: potency is the fitted concentration of half-maximal effect
[17] = molecular target: Androgen receptor (Homo sapiens) (UniProt P10275); test: qHTS assay to identify small molecule antagonists of the androgen receptor (AR) signaling pathway (AID 743035; active = well fitted inhibition curve with a large enough effect in the signal ratio in the repeat runs, not every such curve was filed as active; the % refers to the signal ratio)
Summary of the method: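 Steps: seed AR-UAS-bla GripTite HEK293 cells, incubate 4 h at 37C; pin in test compound, then add agonist R1881; incubate 16 h at 37C; add LiveBLAzer B/G FRET substrate, 2 h at room temperature; read fluorescence.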

[18] = molecular target: Androgen receptor (Homo sapiens) (UniProt P10275); test: qHTS assay to identify small molecule agonists of the androgen receptor (AR) signaling pathway using the MDA cell line (AID 743040; note: nearly all actives have a fitted effect of over 20% in size)
Summary of the method: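 Testing was done with the MDA-kb2 AR-luc line, a human breast carcinoma stably transfected with MMTV-luciferase containing AR and GR response elements. Cells were exposed 16 h at 37C before ONE-Glo luminescence detection.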

[19] = molecular target: Androgen receptor (Homo sapiens) (UniProt P10275); test: qHTS assay to identify small molecule antagonists of the androgen receptor (AR) signaling pathway using the MDA cell line (AID 743042; note: nearly all actives have a fitted effect of over 55% in size; note: potency is the fitted concentration of half-maximal effect)
Summary of the method: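 MDA-kb2 breast carcinoma cells carrying MMTV-luciferase (AR/GR responsive) were co-treated with compounds and the agonist R1881 for 16 h at 37C. Inhibition read as ONE-Glo luminescence; CellTiter-Fluor fluorescence measured in parallel for cytotoxicity.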

[20] = molecular target: Androgen receptor (Homo sapiens) (UniProt P10275); test: qHTS assay to identify small molecule agonists of the androgen receptor (AR) signaling pathway (AID 743036; active = well fitted activation curve with a large enough effect in the signal ratio in the repeat runs, with a control signal flat, not every such curve was filed as active; the % refers to the signal ratio)
Summary of the method: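 HEK293 cells stably carrying a UAS-driven beta-lactamase reporter (GeneBLAzer AR-UAS-bla-GripTite) were plated at 2,000 cells/well, rested 4 h at 37C, then exposed to compounds in DMSO for 16 h. LiveBLAzer B/G FRET substrate was added for 2 h at room temperature; fluorescence read.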

Androgen receptor (Homo sapiens), sequence (P10275 whole entry, looked up): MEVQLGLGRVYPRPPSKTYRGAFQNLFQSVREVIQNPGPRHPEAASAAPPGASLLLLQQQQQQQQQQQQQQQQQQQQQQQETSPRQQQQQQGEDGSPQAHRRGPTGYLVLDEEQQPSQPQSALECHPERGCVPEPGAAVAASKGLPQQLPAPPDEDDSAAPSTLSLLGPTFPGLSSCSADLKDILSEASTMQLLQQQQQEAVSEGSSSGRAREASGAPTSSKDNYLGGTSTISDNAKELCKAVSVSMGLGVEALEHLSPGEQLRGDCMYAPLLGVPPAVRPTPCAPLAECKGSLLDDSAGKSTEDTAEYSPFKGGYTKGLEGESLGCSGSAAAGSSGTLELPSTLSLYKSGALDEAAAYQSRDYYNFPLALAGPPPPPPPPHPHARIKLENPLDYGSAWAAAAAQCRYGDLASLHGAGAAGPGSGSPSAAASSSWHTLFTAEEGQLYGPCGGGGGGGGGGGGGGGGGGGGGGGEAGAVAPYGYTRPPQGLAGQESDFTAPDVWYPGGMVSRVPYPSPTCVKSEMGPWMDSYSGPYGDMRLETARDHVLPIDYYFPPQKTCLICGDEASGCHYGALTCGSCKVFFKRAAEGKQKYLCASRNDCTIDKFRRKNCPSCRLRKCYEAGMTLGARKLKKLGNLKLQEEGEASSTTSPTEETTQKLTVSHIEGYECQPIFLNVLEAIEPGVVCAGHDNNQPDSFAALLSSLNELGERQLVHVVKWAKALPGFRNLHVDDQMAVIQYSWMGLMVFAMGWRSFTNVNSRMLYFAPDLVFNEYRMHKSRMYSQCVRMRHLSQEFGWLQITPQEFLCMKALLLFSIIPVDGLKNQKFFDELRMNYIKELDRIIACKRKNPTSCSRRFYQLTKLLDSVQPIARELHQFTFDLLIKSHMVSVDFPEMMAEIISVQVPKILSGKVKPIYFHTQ
Estrogen receptor (Homo sapiens), sequence (P03372 whole entry, looked up): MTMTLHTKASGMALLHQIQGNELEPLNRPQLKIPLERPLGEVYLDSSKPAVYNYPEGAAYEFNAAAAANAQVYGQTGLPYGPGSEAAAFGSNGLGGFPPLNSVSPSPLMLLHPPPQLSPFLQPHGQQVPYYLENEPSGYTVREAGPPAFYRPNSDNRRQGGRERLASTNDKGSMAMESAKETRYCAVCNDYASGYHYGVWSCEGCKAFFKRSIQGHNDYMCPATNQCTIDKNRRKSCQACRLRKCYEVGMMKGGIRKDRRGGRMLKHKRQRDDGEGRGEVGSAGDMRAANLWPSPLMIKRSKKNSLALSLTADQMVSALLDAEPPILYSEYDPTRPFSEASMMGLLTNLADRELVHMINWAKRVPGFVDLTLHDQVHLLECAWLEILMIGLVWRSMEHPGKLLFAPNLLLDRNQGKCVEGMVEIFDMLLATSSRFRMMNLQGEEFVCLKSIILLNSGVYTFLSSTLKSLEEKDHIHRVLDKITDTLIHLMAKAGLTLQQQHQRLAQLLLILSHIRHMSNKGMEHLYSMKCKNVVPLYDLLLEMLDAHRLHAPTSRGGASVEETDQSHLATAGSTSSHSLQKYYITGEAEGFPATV
Aromatase (Homo sapiens), sequence (P11511 whole entry, looked up): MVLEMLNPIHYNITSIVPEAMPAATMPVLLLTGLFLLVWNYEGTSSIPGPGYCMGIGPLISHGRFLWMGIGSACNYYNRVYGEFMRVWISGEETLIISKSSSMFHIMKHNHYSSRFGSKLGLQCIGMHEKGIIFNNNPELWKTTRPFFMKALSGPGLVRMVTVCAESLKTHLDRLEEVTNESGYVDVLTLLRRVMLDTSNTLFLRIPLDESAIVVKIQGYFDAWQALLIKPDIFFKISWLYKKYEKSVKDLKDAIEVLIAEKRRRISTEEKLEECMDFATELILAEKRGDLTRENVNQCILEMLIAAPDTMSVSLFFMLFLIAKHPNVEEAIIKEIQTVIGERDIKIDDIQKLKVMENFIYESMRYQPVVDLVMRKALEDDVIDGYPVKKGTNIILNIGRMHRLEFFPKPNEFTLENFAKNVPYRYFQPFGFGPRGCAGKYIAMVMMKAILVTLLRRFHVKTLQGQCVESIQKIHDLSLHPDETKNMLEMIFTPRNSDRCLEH

Row | Structure (SMILES) | Potency [1] | Potency [2] | Potency [3] | Potency [4] | Potency [5] | Potency [6] | Potency [7] | Potency [8] | Potency [9] | Potency [10] | Potency [11] | Potency [12] | Potency [13] | Potency [14] | Potency [15] | Potency [16] | Potency [17] | outcome [18] | Potency [19] | Potency [20]
1 | CCCNC(C)C(=O)Nc1ccccc1C (stereo not drawn) | inactive | inactive | inactive | inactive | inactive | inactive | inactive | inactive | inactive | inactive | inactive | inactive | inactive | inactive | inactive |  |  |  |  | 
2 | NC12CC3CC(CC(C3)C1)C2 | inactive | inactive | inactive | inactive | inactive |  |  | inactive |  | inactive |  |  |  | inactive | inactive |  |  |  |  | 
3 | CCc1cc(C(C)(C)C)c(O)c(C(C)(C)C)c1 | inactive |  | inactive | inactive | inactive |  |  | inactive |  | inactive |  |  |  | inactive | inactive |  |  |  |  | 
4 | CC[C@@H](N)CO |  | inactive | inactive | inactive | inactive |  | inactive | inactive | inactive | inactive | inactive | inactive | inactive | inactive | inactive | inactive |  |  |  | 
5 | CCCC(=O)c1ccccc1 | inactive |  | inactive | inactive | inactive | inactive | inactive | inactive |  | inactive |  |  |  | inactive | inactive |  | inactive | inactive | inactive | 
6 | OCCN1CCNCC1 | inactive |  | inactive | inactive | inactive | inactive |  |  | inactive |  | inactive | inactive | inactive | inactive | inactive |  |  |  |  | 
7 | CCCCCCCCCCCCCCCCCl | inactive |  | inactive | inactive | inactive | inactive | inactive | inactive | inactive | inactive | inactive | inactive | inactive | inactive | inactive | inactive |  |  |  | 
8 | Nc1ccc(O)cc1 | 15.1 µM (active) and 25.5 µM (active) |  |  | inactive | 29.8 µM (active) and 48.6 µM (active) and 56.6 µM (active) | 8.41 µM (active) and 17.2 µM (active) and 14.2 µM (active) |  |  |  | inactive | inactive | inactive | inactive | inactive and 63.5 µM (active) | inactive and 31.8 µM (active) |  |  | inactive | 5.96 µM (active) and 12.2 µM (active) and 25.3 µM (active) | inactive
9 | O=C(O)c1cccc(C(=O)O)c1 | inactive |  |  | inactive | inactive | inactive | inactive | inactive | inactive | inactive | inactive | inactive | inactive | inactive | inactive |  |  |  |  | 
10 | CC(C)C(=O)c1c(C(C)C)nn2ccccc12 | inactive |  |  | inactive | inactive | inactive | inactive | inactive |  |  |  |  |  | inactive | inactive | inactive |  |  |  | 
11 | BrC1CCC(Br)C(Br)CCC(Br)C(Br)CCC1Br (stereo not drawn) |  | 46.1 µM (active) | inactive and 25.9 µM (active) | 46.5 µM (active) | inactive | 5.43 µM (active) and 20.6 µM (active) | 4.84 µM (active) and 13 µM (active) | inactive | inactive | 48.8 µM (active) | inactive |  | inactive | inactive |  | inactive and 41.1 µM (active) | inactive | inactive | inactive | inactive
12 | Cc1ccc(S(=O)(=O)Oc2ccc(N=Nc3ccc(-c4ccc(N=Nc5c(O)ccc6cc(S(=O)(=O)O)cc(S(=O)(=O)O)c56)c(C)c4)cc3C)cc2)cc1 | inactive |  | 54.7 µM (active) and 11.2 µM (active) | inactive | 54.7 µM (active) and 35.5 µM (active) | 27.4 µM (active) and 17.8 µM (active) | 10.9 µM (active) | inactive |  |  |  |  |  | 30.8 µM (active) and 15.9 µM (active) |  |  | inactive | inactive |  | inactive
